The results in this text go back to PubChem BioAssay.

In assay [1] the test system is TRPC4 beta (transient receptor potential cation channel C4), mouse. Put plainly: activators of mouse TRPC4 channel, confirmation, cell-based, Fluo4 calcium, HEK293 TRPC4beta/mu-opioid, duplicates, 10 µM (AID 2426;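 active = fluorescence ratio normalized to control raised more than 50% in primary screen plus both repeat runs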). To be noted: Fluo4 calcium fluorescence, at 10 µM; active compounds read high.
Assay [2] concerns transient receptor potential cation channel C4 beta (TRPC4), mouse. Put plainly: activators of mouse TRPC4 channel, confirmation, cell-based, second round, Fluo4, HEK293 TRPC4beta/mu-opioid, 1 µM (AID 2461;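 active = primary screen active and over 50% activation in each of two duplicate runs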). To be noted: Fluo4 calcium fluorescence, at 1 µM; active compounds read high.
The subject of assay [3] is TRPC4 (transient receptor potential cation channel C4 beta), mouse. Put plainly: positive allosteric modulators of mouse TRPC4, confirmation, cell-based, second round, Fluo-4, HEK293 TRPC4beta/mu-opioid, 1 µM (AID 2554;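 active = primary screen hit whose fluorescence ratio, in both repeats, exceeds the weak agonist control mean by 3 SD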). To be noted: DAMGO EC20, Fluo-4 calcium flux, at 1 µM; active compounds read high. (In general: Calcium flux is commonly read through the fluorescence of an indicator in the cells.)

The test system of assay [4] is TRPC4 beta (transient receptor potential cation channel C4), mouse. Put plainly: positive allosteric modulators of mouse TRPC4, confirmation, cell-based, Fluo-4, HEK293 TRPC4beta/mu-opioid (AID 2555;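 active = primary screen hit whose calcium fluorescence ratio, in both repeats, exceeds the weak agonist control mean by 3 SD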). To be noted: DAMGO EC20, Fluo-4 calcium flux, at 10 µM; active compounds read high.
Assay [5] deals with Short transient receptor potential channel 4 (Mus musculus) (UniProt Q9QUQ5). Put plainly: inhibitors of mouse TRPC4 channel, confirmation, cell-based, Fluo4, HEK293 TRPC4beta/mu-opioid (AID 2636). To be noted: DAMGO, Fluo4 calcium flux, at 10 µM; active compounds read high.
The target is the same in assay [6]. Put plainly: inhibitors of mouse TRPC4 channel, confirmation, cell-based, second round, Fluo4, HEK293 TRPC4beta/mu-opioid, 1 µM (AID 2637;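 active = calcium signal ratio cut to more than 3 SD under the fully stimulated control mean yet still positive, in both repeats and the primary screen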;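 as to inhibition: percent of integrated ratio relative to wells lacking test compound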). To be noted: Fluo4 calcium flux, DAMGO, at 1 µM; active compounds read high.
The target is the same in assay [7]. Put plainly: mouse TRPC4 channel activators, dose response, cell-based, HEK293 TRPC4/mu-opioid, Fluo-4 calcium (AID 434937;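 active = primary screen activator hit with a dose response curve and TRPC4 channel activation at any tested dose; inactive = no activation, no dose response, or not a primary hit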).
The target is the same in assay [8]. Put plainly: TRPC4 positive allosteric modulators, dose response, cell-based, HEK293 TRPC4/mu-opioid, Fluo-4 calcium, EC20 DAMGO (AID 434941;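 active = earlier screen potentiator hit that boosts the TRPC4 ion channel at some dose, with a dose response; inactive = no potentiation, no dose response, or not a prior hit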;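 also: calcium entry triggered by an EC20 dose of DAMGO at the co-expressed mu-opioid receptor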).
Assay [9] deals with Short transient receptor potential channel 6 (Mus musculus) (UniProt Q61143). Put plainly: inhibition of mouse TRPC6 channel, confirmation, selectivity assay for TRPC4 inhibitor project, cell-based, HEK293, membrane potential dye, duplicate (AID 434948;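 active = active in primary screen and both duplicates, each dropping signal beyond three positive-control SD with fluorescence still positive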). To be noted: HEK293 TRPC6, membrane potential dye fluorescence, at 10 µM, stimulated with maximal-effect acetylcholine; active compounds read high.

Assay [10] has the same target. Put plainly: activation of mouse TRPC6 channel, confirmation, selectivity assay for TRPC4 activator project, cell-based, HEK293, membrane potential dye, duplicate (AID 434950;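 active = membrane potential signal rise above negative control mean plus 3 SD in both duplicates, also active in the earlier TRPC4 screen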). To be noted: HEK293 TRPC6, membrane potential fluorescence, at 10 µM; active compounds read high.
Assay [11] shares this target. Put plainly: TRPC6 potentiation by TRPC4 potentiator hits, confirmation, selectivity assay for TRPC4 potentiator project, HEK293 cells, membrane potential dye, duplicate (AID 434952;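 active = compound raising the membrane signal above positive-control mean plus 3 SD in both repeats, and a primary screen hit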). To be noted: HEK293 TRPC6, membrane potential dye fluorescence, at 10 µM, maximal acetylcholine added after compound; active compounds read high.
In assay [12] the target is Short transient receptor potential channel 4 (Mus musculus) (UniProt Q9QUQ5). Put plainly: calcium flux activators in TRPC4/5HT1a cells, counter-screen for TRPC4 activator project, cell-based, second counter screen, HEK293 TRPC4/5HT1a, Fluo-4 (AID 434977;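 active = calcium signal rise above buffer-control mean plus 5 SD in both duplicates, and also a hit in the primary screen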). To be noted: Fluo-4 calcium flux, at 10 µM; active compounds read high.
A short description of assay [13]: calcium flux inhibitors in TRPC4/5HT1a cells, confirmation, counter-screen for TRPC4 inhibitor project, cell-based, second counter screen, HEK293 TRPC4/5HT1a, Fluo-4 (AID 434978;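 active = primary screen active whose calcium signal fell more than 3 SD beyond the full-serotonin control mean in both duplicate plates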;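 as to outcome: serotonin given first at submaximal then at maximal dose after compound preincubation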). Particulars: Fluo-4 calcium flux, at 10 µM, serotonin added to trigger calcium flux; active compounds read high.
Assay [14] deals with TRPC4 (mouse), co-expressed with 5HT1a in HEK293. Put plainly: calcium flux potentiators in TRPC4/5HT1a cells, confirmation, counter-screen for TRPC4 potentiator project, cell-based, second counter screen, HEK293 TRPC4/5HT1a, Fluo-4 (AID 434979;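 active = signal rise over 3 SD above mean of control wells given weak agonist, in both repeats and first screen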). Particulars: Fluo-4 calcium flux, at 10 µM, serotonin added at its EC20 dose; active compounds read high.
Assay [15] can be described thus: calcium flux activation in mu-opioid HEK293 cells, confirmation, counter-screen for TRPC4 activator project, cell-based, HEK293 mu-opioid receptor line (AID 449723;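 active = hit in primary screen, with calcium signal over 5 SD above buffer well mean in both duplicates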;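 also: counter screen cells carry the mu-opioid receptor alone and lack TRPC4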). To be noted: Fluo-4 calcium fluorescence, at 10 µM; active compounds read high.
A short description of assay [16]: calcium flux enhancement in mu-opioid HEK293 cells, confirmation, counter-screen for TRPC4 allosteric potentiator project, cell-based, HEK293 mu-opioid receptor line (AID 449724;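 active = calcium signal rise more than 3 SD above the low-dose agonist control mean, in both duplicate plates and the primary screen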;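 also: HEK293 cells carrying mu-opioid receptor only with no TRPC4 channel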). Particulars: Fluo-4 calcium flux, at 10 µM, compound added before EC20 DAMGO stimulus; active compounds read high.

Molecules are shown by their SMILES. For some assays here: Potency and affinity values are given separately. Activity calls are given as the source filed them.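 The calls were made as follows, unless noted: active = calcium signal cut by more than 3 SD below the full-agonist control yet still positive, in both repeats and the earlier primary screen; inactive = the rest.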

Sequence of Short transient receptor potential channel 6 (Mus musculus) (Q61143 whole entry, looked up): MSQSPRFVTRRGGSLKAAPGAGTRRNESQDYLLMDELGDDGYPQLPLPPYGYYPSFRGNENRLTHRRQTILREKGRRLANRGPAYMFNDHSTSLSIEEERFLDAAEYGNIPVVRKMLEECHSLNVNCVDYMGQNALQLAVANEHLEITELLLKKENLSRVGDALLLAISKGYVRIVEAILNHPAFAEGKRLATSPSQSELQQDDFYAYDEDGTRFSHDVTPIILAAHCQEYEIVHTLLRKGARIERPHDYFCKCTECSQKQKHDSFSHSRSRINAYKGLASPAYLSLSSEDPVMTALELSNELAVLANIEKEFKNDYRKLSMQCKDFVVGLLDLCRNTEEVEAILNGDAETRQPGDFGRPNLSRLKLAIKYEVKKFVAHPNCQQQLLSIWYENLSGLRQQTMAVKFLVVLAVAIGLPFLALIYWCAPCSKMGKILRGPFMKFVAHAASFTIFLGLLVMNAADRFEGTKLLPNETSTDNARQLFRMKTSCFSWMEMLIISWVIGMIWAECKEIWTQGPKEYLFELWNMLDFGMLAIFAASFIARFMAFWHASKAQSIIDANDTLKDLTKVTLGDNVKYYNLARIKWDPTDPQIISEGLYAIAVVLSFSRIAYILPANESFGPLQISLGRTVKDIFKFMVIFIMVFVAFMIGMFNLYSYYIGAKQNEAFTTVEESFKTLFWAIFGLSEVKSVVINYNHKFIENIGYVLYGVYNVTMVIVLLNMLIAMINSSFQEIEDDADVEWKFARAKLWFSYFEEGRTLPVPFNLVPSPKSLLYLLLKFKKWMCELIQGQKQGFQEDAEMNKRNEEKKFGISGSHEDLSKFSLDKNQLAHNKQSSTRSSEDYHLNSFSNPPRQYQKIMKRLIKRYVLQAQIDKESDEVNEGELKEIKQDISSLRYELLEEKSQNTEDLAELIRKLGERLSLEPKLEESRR
Sequence of Short transient receptor potential channel 4 (Mus musculus) (Q9QUQ5 whole entry, looked up): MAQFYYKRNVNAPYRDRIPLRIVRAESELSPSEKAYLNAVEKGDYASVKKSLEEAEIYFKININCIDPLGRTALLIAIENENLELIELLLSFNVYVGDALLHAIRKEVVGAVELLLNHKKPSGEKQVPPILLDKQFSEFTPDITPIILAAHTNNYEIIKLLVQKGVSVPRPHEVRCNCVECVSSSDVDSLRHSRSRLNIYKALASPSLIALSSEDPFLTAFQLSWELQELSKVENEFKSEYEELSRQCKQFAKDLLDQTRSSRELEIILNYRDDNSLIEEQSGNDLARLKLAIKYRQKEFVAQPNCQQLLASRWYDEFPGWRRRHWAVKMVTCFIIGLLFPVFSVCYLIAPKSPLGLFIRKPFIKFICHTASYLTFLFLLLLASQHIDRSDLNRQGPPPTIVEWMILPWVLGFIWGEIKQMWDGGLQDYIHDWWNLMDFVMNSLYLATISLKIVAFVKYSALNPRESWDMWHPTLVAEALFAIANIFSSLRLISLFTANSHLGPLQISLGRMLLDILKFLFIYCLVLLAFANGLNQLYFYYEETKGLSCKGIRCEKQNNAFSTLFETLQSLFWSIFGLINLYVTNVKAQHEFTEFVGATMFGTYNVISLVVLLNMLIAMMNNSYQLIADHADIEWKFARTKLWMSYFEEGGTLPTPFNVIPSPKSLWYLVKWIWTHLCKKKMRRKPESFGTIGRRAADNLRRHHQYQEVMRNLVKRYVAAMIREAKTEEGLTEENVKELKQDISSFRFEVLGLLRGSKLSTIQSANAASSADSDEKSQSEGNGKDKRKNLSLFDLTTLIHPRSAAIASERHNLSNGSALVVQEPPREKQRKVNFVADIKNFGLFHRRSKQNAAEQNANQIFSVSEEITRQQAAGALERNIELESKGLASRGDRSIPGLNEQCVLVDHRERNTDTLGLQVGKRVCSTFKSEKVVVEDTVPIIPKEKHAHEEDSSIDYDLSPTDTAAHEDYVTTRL

Regarding `CCOC(=O)CSc1nc2c(sc(=S)n2Cc2ccco2)c(=O)n1-c1ccccc1`, the result in assay [1], in [2], in assay [3], in assay [4], in [7] and in assay [8] was inactive. The compound was classed as inactive in assay [9], in [10], in [11], in assay [12], in [13] and in [14]. Moreover, the result in assay [15] and in [16] was inactive. Further, the inhibition in assay [5] is 68% (active); in assay [6], 42% (active).
For the compound `Nc1c2c(nc3ccccc13)N(c1ccccc1)CC2`, the result in assay [1], in [2], in assay [3], in assay [4], in assay [6] and in [7] was inactive. Besides, the outcome in [8], in assay [10], in [11], in [12], in assay [14] and in [15] was inactive. Moreover, in assay [16], the result was inactive. Moreover, the values for the inhibition in [5], in assay [9] and in assay [13] were 77% (active), 26% (active) and 31.2% (active), respectively.
Consider `CCc1cccc(OCC(=O)Nc2ccc(C(=O)O)cc2NC(=O)COc2cccc(CC)c2)c1`, for which the outcome in [1], in [2], in [3], in [4], in [6] and in [7] was inactive. The outcome in assay [8], in assay [9], in assay [10], in [11], in assay [12] and in assay [14] was inactive. The outcome in assay [15] and in [16] was inactive. Further, the inhibition was 93% (active) in assay [5] and 40.9% (active) in assay [13].
As for `COc1ccc(CN(C)C(=O)c2ccc(NC(=O)CC3SC(N4CCCC4)=NC3=O)cc2)c(OC)c1` (stereo not drawn), the result in [1], in assay [2], in assay [3], in assay [4], in assay [6] and in assay [7] was inactive. Further, the result in [8], in assay [9], in assay [10], in assay [11], in assay [12] and in assay [13] was inactive. Moreover, the result in assay [14], in assay [15] and in [16] was inactive. In assay [5], the inhibition was 56% (active).
Regarding `c1ccc2[nH]c(CCCCc3nc4ccccc4[nH]3)nc2c1`, the outcome in [1], in [2], in assay [3], in [4], in [7] and in [8] was inactive. For the same compound, the compound was classed as inactive in [9], in assay [10], in [11], in assay [12], in assay [14] and in assay [15]. Besides, in [16], the outcome was inactive. In addition, the inhibition in assay [5] is 85% (active); in assay [6], 55% (active); in assay [13], 40.6% (active).
Take `CCOC(=O)C1=NN(c2ccccc2C)C2=NC(C)=C(C(=O)OC)C(c3cccc(OC)c3)N12` (stereo not drawn): the result in [1], in [2], in [3], in assay [4], in assay [6] and in [7] was inactive. Also, the result in [8], in [9], in [10], in [11], in [12] and in assay [14] was inactive. Further, the outcome in [15] and in [16] was inactive. In addition, the figures for the inhibition in [5] and in [13] were 75% (active) and 20.5% (active), respectively.
Regarding `Cc1cc2[nH]c3ccccc3c2c(C)n1`, the result in [1], in assay [2], in assay [3], in [4], in [6] and in [7] was inactive. Further, the outcome in [8], in assay [10], in assay [11], in [12], in [14] and in assay [15] was inactive. The outcome in [16] was inactive. For the same compound, the inhibition was 87% (active) in [5], 41.5% (active) in assay [9] and 20.3% (active) in assay [13].
Take `Oc1ccccc1Nc1nc(NCc2ccco2)c2ccccc2n1`: the outcome in [1], in assay [2], in assay [3], in [4], in assay [6] and in assay [7] was inactive. Also, the result in assay [8], in assay [10], in assay [11], in assay [12], in assay [14] and in assay [15] was inactive. For the same compound, the outcome in assay [16] was inactive. In addition, the inhibition is 88% (active) in assay [5], 34.5% (active) in [9] and 39.1% (active) in assay [13].

By inhibition is commonly meant the drop in the measured response relative to a control, in per cent.
